Bioassay records from PubChem.
DT40 TDP1 CPT = qHTS for Inhibitors of human tyrosyl-DNA phosphodiesterase 1 (TDP1): qHTS in cells in presence of CPT | AID 686979, 2013 | 12% of 420,000 active | Potency, µM (series often up to 46.2 µM), for inactives: top-dose activity change, negative = growth inhibition, actives largely listed as inhibitors | chicken DT40 Tdp1-/-;hTDP1 cells + 20 nM CPT, ATP luminescence, 48 h; note: potency is the fitted concentration of half-maximal effect; % is set by controls: 0 for no effect and ±100 for the full control effect; nearly all actives have a fitted effect of over 55% in size
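Cell growth measured by CellTiter-Glo luminescence after a minimum 48 h, 37 C compound exposure with 20 nM CPT in Tdp1-knockout DT40 cells stably expressing hTDP1, seeded 400/well; qHTS titration format.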
Chronic BCR inh = qHTS Assay to Find Inhibitors of Chronic Active B-Cell Receptor Signaling | ABC-DLBCL IkBa-CBG/CBR reporter, luminescence ratio, 4 h | Potency, µM (series often up to 46.1 µM), inactives show at the top dose activity change, negative = inhibition, actives largely listed as inhibitors | 0.05% of 340,000 active; active = well fitted inhibition curve with a large enough effect in the signal ratio, with a control signal flat, not every such curve was filed as active; inconclusive = small, poorly fitted or top-dose-only effect, or effect the other way, or a change in a side signal; the % refers to the signal ratio;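 note: potency is the fitted concentration of half-maximal effect; plate controls were basal doxycycline-induced cells for no effect and cells given 10 µM MG132 for full effect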
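Compounds up to 46 uM were incubated four hours with TMD8 cells whose green CBG68 luciferase is fused to IkappaBalpha; red CBR luminescence normalised the signal, and concentration-effect curves were fitted to fusion, red and ratio data.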
IL-1B inflam inh = qHTS for Inhibitors of Inflammasome Signaling: IL-1-beta AlphaLISA Primary Screen | THP-1 LPS/ATP IL-1B secretion, AlphaLISA, 16 h; active compounds read low | activity change, % at 57.5 µM | 4.7% of 360,000 active; in the data active = activity change below about -50%; inconclusive = mostly about -30% to -49%; note: % is set by controls: 0 for no effect and ±100 for the full control effect
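THP-1 cells pretreated 1 hr with compounds (up to 57.5 uM final), then stimulated with LPS (250 ng/mL final) plus ATP (1.25 mM final); secreted IL-1B measured by AlphaLISA after 16 hr, decreased signal indicating inhibition.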
SW480 rerep = A quantitative high throughput screen for small molecules that induce DNA re-replication in SW480 colon adenocarcinoma cells; 1.8% of 340,000 active; SW480 DNA re-replication, Hoechst DNA content imaging, 48 h; Potency, µM (top dose mostly 46.1 µM), for the others: at the highest dose re-replication activation, actives largely listed as activators; note: potency is the fitted concentration of half-maximal effect; % of control where 0% means no effect; nearly all actives have a fitted effect of over 55% in size
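250 cells/well; 23 nL cpd via pin tool; 48 hr, 37 C, 5% CO2; Hoechst 40 min; imager read of total nuclear intensity, ex 405/em 500-530 nm.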
TDP1 cell noCPT = qHTS for Inhibitors of human tyrosyl-DNA phosphodiesterase 1 (TDP1): qHTS in cells in absence of CPT | 15% of 420,000 active | Potency, µM (titrated, usually from 46.2 µM), without a hit: top-dose activity change, negative = growth inhibition, usual class: inhibitors | DT40 Tdp1-/- hTDP1 cells, no CPT, ATP luminescence, 48 h; note: potency is the fitted concentration of half-maximal effect; % is set by controls: 0 for no effect and ±100 for the full control effect; nearly all actives have a fitted effect of over 55% in size
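Readout: luminescence from CellTiter-Glo after 30 min in the dark at RT. Cells: DT40 Tdp1-/- with stable hTDP1, 400/well. Exposure: compounds alone, ≥48 hr, 37 °C.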
MCF10A rereplic = A quantitative high throughput screen for small molecules that induce DNA re-replication in MCF 10a normal breast cells; Potency, µM (series often up to 46.1 µM), for inactives: at the highest dose activity, positive = re-replication, usual class: activators; MCF 10A DNA re-replication, Hoechst nuclear intensity, 48 h; 2.9% of 350,000 active; note: potency is the fitted concentration of half-maximal effect; % of control where 0% means no effect; nearly all actives have a fitted effect of over 50% in size
An asterisk follows results filed as active; i = inactive; ? = inconclusive; nt = no result given; ! = not confirmed by another sample. Shown are actives, neighbours in structure and some others; about 19% of the full set was active somewhere. Unless noted, calls come from the whole dose curve; as a rule, active = well fitted curve in the direction sought with a large enough effect; inconclusive = small, poorly fitted or top-dose-only effect, or another doubt; inactive = no such curve, though single readings can be large; an effect the other way counts as inactive or inconclusive.

SMILES | DT40 TDP1 CPT | Chronic BCR inh | IL-1B inflam inh | SW480 rerep | TDP1 cell noCPT | MCF10A rereplic
COc1ccccc1C(=O)Nc1ccc(NC(=O)c2ccco2)cn1 | ? | -21% | ? | -12% | 21µM* | 0%
O=C(CNC(=O)c1ccc(N2CCCC2=O)cc1)Nc1ccc(F)c(F)c1F | 2% | 1% | -10 | 26% | -7% | ?
CCOC(=O)C1=C(C)NC(C)=C(C(=O)OCC)C1C | -29% | ? | -3 | -3% | -51% | ?
COc1ccc(-c2nc(CSCC(=O)NCCCN3CCCC3=O)c(C)o2)cc1 | -1% | 9% | 0 | 0% | 1% | -2%
CCn1cc(CN2CCCC(CNS(=O)(=O)c3ccc(OC)cc3)C2)cn1 (centres undefined) | 1% | 2% | i | -3% | 2% | 14%
COc1ccccc1-c1nc(C#N)c(N2CCN(c3cccc(Cl)c3)CC2)o1 | ? | 10% | -27 | -2% | ? | ?
O=C(Nc1scc(-c2ccc(Br)cc2)c1C(=O)O)c1ccccc1F | ? | nt | nt | 8% | 16µM* | ?
Cn1nnnc1SCC(=O)NC1CCCC1 | 7% | 0% | 6 | -8% | -14% | 2%
CC1(C)c2[nH]c3ccccc3c2C[C@@H]2C(=O)N(Cc3ccccc3)C(=O)N21 | nt | nt | nt | ? | nt | 23µM*
CC(C)CCN1CCN(C2CCN(c3ccc4c(c3)OCO4)CC2)CC1CCO (centres undefined) | 9% | -19% | 10 | 5% | -24% | -4%
O=C(CN(C(=O)CCC(=O)Nc1ccccn1)c1ccc(F)cc1)NCCc1ccccc1 | 4% | 9% | 0 | 1% | 0% | 4%
CN(C)c1ccc(CNC(=O)c2ccccc2NC(=O)c2nsc3ccccc23)cc1 | 16µM* | nt | nt | nt | 13µM* | nt
Cc1cc(-c2ccc(C(C)C)c(S(=O)(=O)N3CCC(C)CC3)c2)on1 | 26µM* | 1% | 13 | -1% | 18µM* | -3%
Cc1ccc(Cn2cc(S(=O)(=O)c3cccc(C)c3)c(=O)c3cc(F)c(N4CCOCC4)cc32)cc1 | ? | nt | nt | nt | -27% | nt
CC(NC(=O)c1cc2cc(F)ccc2[nH]1)c1ccccc1 (centres undefined) | 18µM* | -2% | 41 | 2% | ? | 5%
O=C1c2cccc3cccc(c23)C(=O)N1c1ccccn1 | 8% | 0% | -7 | 6% | -15% | 0%
CCN1CCN(c2ncnc3c2cnn3-c2cc(Cl)ccc2C)CC1 | ? | -3% | nt | nt | ? | nt
CCc1sc(C(=O)Nc2ccc(N3CCOCC3)cc2)cc1C | 21µM* | ? | -64* | 14% | ? | -19%
CC(C)(C)c1ccc(C(=O)Nc2ccc(C(=O)NCc3cccnc3)cc2)cc1 | 2.6µM* | ? | -9 | ? | 1.8µM* | 27%
COc1ccc(N2CCN(C(=O)CCS(=O)(=O)c3ccc4c(c3)NC(=O)C(C)S4)CC2)cc1 (centres undefined) | ? | 0% | 6 | -13% | 10µM* | 1%
Cc1nnn(C23CC4CC(CC(CC(=O)Nc5ccc(C)c(C)c5)(C4)C2)C3)n1 | -18% | -3% | -28 | -5% | ? | 10%
O=C1Nc2ccc(Br)cc2/C1=C/C(=O)c1ccccc1 | 5.8µM* | nt | -103* | ? | 4.6µM* | 18µM*
CCCCCn1c(=O)[nH]c2cc(C(=O)N3CCN(C(=O)OCC)CC3)ccc2c1=O | ? | 7% | -1 | 2% | ? | 4%
CN(C)S(=O)(=O)c1cccc(NC(=O)c2ccc(-n3cncn3)c([N+](=O)[O-])c2)c1 | ? | -6% | 5 | -2% | -12% | 6%
O=C(COC(=O)Cn1cnc2ccccc21)Nc1cc2c(cc1Cl)C(=O)c1ccccc1C2=O | 21µM* | 7% | 18 | 0% | 16µM* | ?
SMILES | DT40 TDP1 CPT | Chronic BCR inh | IL-1B inflam inh | SW480 rerep | TDP1 cell noCPT | MCF10A rereplic
Cc1ccc(-c2noc(CCCC(=O)NC3CCCCC3)n2)cc1 | ? | ? | 12 | 2% | 13µM* | 9%
CN(c1ccccc1)S(=O)(=O)c1ccc(Cl)c(C(=O)NCC(c2ccco2)N2CCCC2)c1 (centres undefined) | 13µM* | 7% | -1 | -6% | 13µM* | 2%
CN1C(=O)c2cccc3c(S(=O)(=O)NCCc4ccccc4)ccc1c23 | ? | -2% | 15 | ? | 21µM* | 23µM*
Cc1cc(-c2nnc(CCC(=O)NCc3ccc(OC(F)(F)F)cc3)o2)no1 | 0% | 0% | 33 | 4% | 29% | 1%
CC(=O)c1sc(NC(=O)C2CCN(C(=O)c3ccccc3C)CC2)nc1-c1ccccc1 | 18µM* | ? | -2 | 0% | ? | 26%
CCCCN(CC)CCCNC(=S)Nc1ccc2nc(N3CCN(C)CC3)cc(C)c2c1 | ? | ? | -54* | ? | 16µM* | 4%
CC(C)CCNC(=O)[C@@H](Cc1ccccc1)NC(=O)CC[C@H]1O[C@@H](n2ccc(=O)[nH]c2=O)[C@H](O)[C@@H]1O | 2% | nt | 16 | nt | 1% | nt
COc1ccc(-c2csc(NC(=O)c3ccc(C(C)(C)C)cc3)c2C(=O)O)cc1 | 3.7µM* | nt | -26 | 12% | 3.3µM* | 0%
COc1ccc2cc(C(=O)/C=C/c3cc(OC)c(O)c(OC)c3)ccc2c1 | 10µM* | ? | -98* | ? | 9.2µM* | 9.2µM*
COc1ccc(NC(=O)C2CCCO2)cc1 (centres undefined) | 2% | -8% | 2 | -2% | 18% | 16%
Cc1cccc(NC(=O)Cc2coc3ccc4ccccc4c23)n1 | 10µM* | ? | -3 | ? | 16µM* | ?
COCCCNC(=O)C[C@@H]1C[C@@]2(C(=O)OC)CC(C)(C)CC=C2N(Cc2ccco2)C1=O | -7% | nt | 0 | nt | 0% | nt
COc1ccc2c(c1OC)C(=O)O[C@H]2C1c2c(cc3c(c2OC)OCO3)CCN1C (some centres undefined) | 16µM*! | nt | nt | nt | ? | nt
CCc1nnc(NC(=O)c2sc3nc4c(cc3c2N)CCCCCC4)s1 | -4% | 24% | -72* | ? | ? | 18µM*
O=C(CC1C(=O)NCCN1C(=O)c1ccccc1)Nc1cc(Cl)ccc1Cl (centres undefined) | -4% | -1% | 0 | -1% | -9% | -2%
COc1cc(S(=O)(=O)N2CC(=O)Nc3ccccc32)ccc1NC(C)=O | 11% | -4% | 42 | -6% | -3% | -3%
